Data on 33 compounds can be found in PubChem BioAssay (NCI).

The panel holds about 83,000 compounds, 20% with a hit somewhere; the sample as a whole holds those more often.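 48-hour exposure, single concentration, 96-well plates; percent growth endpoint where 0 means no net growth. Active: below 10.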 A number with no mark means an inactive call. The source made the active and inactive calls.

The assay concerns CCRF-CEM leukemia. Description: NCI-60 one-dose screen, 48 h (100 = growth as untreated, 0 = no growth, -100 = all killed). Conditions: 10 µM unless noted.
`CCCCCN(CCCCC)CCC[C@@H](C)[C@H]1CC[C@H]2[C@@H]3[C@H](OCCCN)C[C@@H]4C[C@H](OCCCN)CC[C@]4(C)[C@H]3C[C@H](OCCCN)[C@]12C`: the growth was 15.3%. Regarding `O=C(CN1CCOCC1)Nc1ccc(Cn2nnc3c2C(=O)c2nnn(Cc4ccc(NC(=O)CN5CCOCC5)cc4)c2C3=O)cc1`, the growth is -21.4% (active). In the case of `COc1ccc(C(=O)/C=C/c2c(Cl)c3c(c(OC)c2Cl)OCC(=O)N3)cc1` it was 5.04% (active); in that of `CC1=C(NCCN2CCCC2)C(=O)c2c(OCc3ccc(C(F)(F)F)cc3)cccc2C1=O`, 1.19% (active); in that of `CC/C(=C(\c1ccc(O)cc1)c1ccc(OCCN(C)CCN(C)C(=O)CCCCC(=O)c2c(C)[nH]c(/C=C3\N=C(c4ccc[nH]4)C=C3OC)c2C)cc1)c1ccccc1`, 45.6%. `O=C(CCCN1CCOCC1)Nc1ccc(Cn2nnc3c2C(=O)c2nnn(Cc4ccc(NC(=O)CCCN5CCOCC5)cc4)c2C3=O)cc1`: the growth is -3.08% (active). As to `COc1ccc2nc3cc(Cl)ccc3c(N3CCN(c4nccc(NCc5ccccc5)n4)CC3)c2c1`, the growth is 0.798% (active). For the compound `O=C1CC(c2nc3ccccc3[nH]2)CN1C1CCCCC1` (stereo not drawn), the growth is 111%. Under `O=C1Nc2ccccc2C12CC(c1ccc(Cl)cc1)=NN2` (stereo not drawn) stands 88.3%; under `O=C1/C(=C/c2ccc(Cl)cc2Cl)CN(S(=O)(=O)c2ccccc2)C/C1=C\c1ccc(Cl)cc1Cl`, -13.2% (active). Consider `O=C(CCCCN1CCOCC1)Nc1ccc(Cn2nnc3c2C(=O)c2nnn(Cc4ccc(NC(=O)CCCCN5CCOCC5)cc4)c2C3=O)cc1`, for which the growth was -1.29% (active). In the case of `COc1ccc2nc3cc(Cl)ccc3c(N3CCN(c4nccc(Nc5ccccc5)n4)CC3)c2c1` it was 7.71% (active); in that of `CC1=C(NCCN2CCCC2)C(=O)c2c(OCc3cccc(Cl)c3)cccc2C1=O`, 54.9%.

For `O=C(CCN1CCOCC1)Nc1ccc(Cn2nnc3c2C(=O)c2nnn(Cc4ccc(NC(=O)CCN5CCOCC5)cc4)c2C3=O)cc1`, the growth was -15.4% (active). In the case of `Cc1sc2nc3[nH]/c(=C\c4ccc(Cl)cc4)c(=O)n3c(=O)c2c1C` it was 90.2%; in that of `COc1ccc2nc3cc(Cl)ccc3c(N3CCN(c4ccnc(N5CCN(C)CC5)n4)CC3)c2c1`, -27.9% (active). In the case of `CN(C)CCCC(=O)Nc1ccc(Cn2nnc3c2C(=O)c2nnn(Cc4ccc(NC(=O)CCCN(C)C)cc4)c2C3=O)cc1` it was 16.8%; in that of `CCCCCCCCCCCCCCCCNCCC[C@@H](C)[C@H]1CC[C@H]2[C@@H]3[C@H](OCCCN)C[C@@H]4C[C@H](OCCCN)CC[C@]4(C)[C@H]3C[C@H](OCCCN)[C@]12C`, -45.5% (active). In the case of `O=C(Nc1cccc2[nH]c(C(F)(F)F)nc12)c1ccc(Br)cc1F` it was 47.1%; in that of `CCCCNc1ccc2c3c1cccc3c(=O)n1c3ccccc3nc21`, 75%; in that of `COc1ccc(/C=C2\N=C3SC=C(N)N3C2=O)cc1`, -40.2% (active). With `COc1ccc2nc3cc(Cl)ccc3c(N3CCN(c4nccc(Nc5ccc(Cl)cc5)n4)CC3)c2c1`, the growth was 5.59% (active).

With `CC1=C(NCCN2CCCC2)C(=O)c2c(OCc3ccc(F)c(Cl)c3)cccc2C1=O`, the growth is 40.6%. Regarding `Cc1ccc(S(=O)(=O)n2cc(-c3csc(-c4cn(C)c5ncccc45)n3)c3ccccc32)cc1`, the growth is 37.4%. In the case of `COc1ccc(-c2cnoc2-c2cc(OC)c3c(c2)OCCO3)cc1` it was -7.11% (active); in that of `COc1ccccc1-c1ccc2c(N)c(C(=O)c3ccc4c(c3)OCO4)sc2n1`, 60.2%; in that of `COc1ccc(/C=c2/c(=O)[nH]c3nc4sc(C)c(C)c4c(=O)n23)cc1`, 66.9%. Under `CC(=O)N1CC(Nc2ccc(OC(F)(F)F)cc2)=CC1=O` stands 11%. Under `O=c1c2cccc3c(Nc4c(F)cccc4F)ccc(c32)c2nc3ccccc3n12` stands 72.5%; under `CCC(C)[C@@H]1NC(=O)[C@@H]2CCCN2C(=O)[C@H](Cc2ccccc2)NC(=O)[C@@H]2CCCN2C(=O)[C@H](Cc2ccccc2)NC(=O)[C@@H]2CCCN2C(=O)[C@H](Cc2ccccc2)NC1=O` (stereo partly drawn), 92.7%. Consider `O=C1CC(c2nc3ccccc3s2)CN1C1CCCCC1` (stereo not drawn), for which the growth is 100%. Under `Cc1cc(OCc2ccc(C(F)(F)F)cc2)c2c(c1)C(=O)C=C(NCCN1CCCC1)C2=O` stands 13%; under `O=C1Nc2ccccc2C12CC(c1ccccc1)=NN2` (stereo not drawn), 49.2%.
